# Assay results as given in PMC11062922 (Nature Chemical Biology, 2023).
# Read-outs that look alike come from different tables or passages of the source.
# Key:
# Parameters in all cases: species or system human, MV4-11 + K-562 + COLO205 + SK-N-BE2 + OVCAR-8
# ACVR1 = conditions: read-out: apparent Kd, n = 1
# GSK3A = conditions: read-out: apparent Kd; compound concentrations:100 nM and 1000 nM (sheet 'Samples'); n = 1
# GSK3B = conditions: read-out: apparent Kd, n = 1
# SIK2 = conditions: read-out: apparent Kd, n = 1
# ZAK = conditions: read-out: apparent Kd; compound concentrations:100 nM and 1000 nM (sheet 'Samples'); n = 1
# ACAD11 = conditions: read-out: apparent Kd, n = 1
# DYRK1A = conditions: read-out: apparent Kd; compound concentrations:100 nM and 1000 nM (sheet 'Samples'); n = 1
# FLT3 = conditions: read-out: apparent Kd, n = 1
# ACVR1B = conditions: read-out: apparent Kd; compound concentrations: 100 nM and 1000 nM (sheet 'Samples'), CATDS: 1.2545717700139699E-2; n = 1
# AURKB = conditions: read-out: apparent Kd; compound concentrations: 100 nM and 1000 nM (sheet 'Samples'), CATDS: 5.1121534714452903E-2; n = 1
# BTK = conditions: read-out: apparent Kd, compound concentrations: 100 nM and 1000 nM (sheet 'Samples'), n = 1
# DDR1 = conditions: read-out: apparent Kd, compound concentrations: 100 nM and 1000 nM (sheet 'Samples'), n = 1
# EGFR = conditions: read-out: apparent Kd, compound concentrations: 100 nM and 1000 nM (sheet 'Samples'), n = 1
# EPHA1 = conditions: read-out: apparent Kd, compound concentrations: 100 nM and 1000 nM (sheet 'Samples'), n = 1
# FRK = conditions: read-out: apparent Kd, compound concentrations: 100 nM and 1000 nM (sheet 'Samples'), n = 1
# LYN = conditions: read-out: apparent Kd, compound concentrations: 100 nM and 1000 nM (sheet 'Samples'), n = 1
# SRC = conditions: read-out: apparent Kd, compound concentrations: 100 nM and 1000 nM (sheet 'Samples'), n = 1
# CSK = conditions: read-out: apparent Kd, compound concentrations: 100 nM and 1000 nM (sheet 'Samples'), n = 1
# TNK2 = conditions: read-out: apparent Kd; compound concentrations: 100 nM and 1000 nM (sheet 'Samples'), CATDS: 3.47729479590888E-2; n = 1
# [1] = compound concentrations:100 nM and 1000 nM (sheet 'Samples')
compound,measurement,setting,value
COc1cccc(-c2c[nH]c3c(N/N=C/c4ccncc4)ncnc23)c1 [GW814408X],potency estimated from few doses,ACVR1; [1],1370 nM
same,potency estimated from few doses,GSK3A,133 nM
same,potency estimated from few doses,GSK3B; [1],112 nM
same,potency estimated from few doses,SIK2; [1],1180 nM
same,potency estimated from few doses,ZAK,1540 nM
N#Cc1cccc(Nc2nccc(-c3cnn4ncccc34)n2)c1 [GW778894X],potency estimated from few doses,ACAD11; [1],228 nM
same,potency estimated from few doses,DYRK1A,35.9 nM
same,potency estimated from few doses,FLT3; [1],137 nM
same,potency estimated from few doses,GSK3A,28.3 nM
same,potency estimated from few doses,"GSK3B; compound concentrations: 100 nM and 1000 nM (sheet 'Samples'), CATDS: 5.9931823260346899E-2",21.2 nM
Cc1cc(O)cc(C)c1/C=C/c1cncc(-c2nn[nH]n2)c1.Cl [GW441806A],potency estimated from few doses,"ACVR1; compound concentrations: 100 nM and 1000 nM (sheet 'Samples'), CATDS: 0.132778001486796",85.5 nM
same,potency estimated from few doses,"SIK2; compound concentrations: 100 nM and 1000 nM (sheet 'Samples'), CATDS: 4.4020639379416998E-2",1540 nM
CNC(=O)c1ccccc1Nc1nc(Nc2cccc(CS(C)(=O)=O)c2)ncc1C.O=CO [GSK1520489A],potency estimated from few doses,ACVR1B,511 nM
same,potency estimated from few doses,AURKB,22.6 nM
same,potency estimated from few doses,BTK; CATDS: 3.3529613297139299E-2,46.5 nM
same,potency estimated from few doses,DDR1; CATDS: 1.3625362720769099E-2,389 nM
same,potency estimated from few doses,EGFR; CATDS: 1.37119506592154E-2,382 nM
same,potency estimated from few doses,EPHA1; CATDS: 4.9501189051371401E-2,23.8 nM
same,potency estimated from few doses,"FLT3; compound concentrations: 100 nM and 1000 nM (sheet 'Samples'), CATDS: 1.2283454590930699E-2",550 nM
same,potency estimated from few doses,FRK; CATDS: 1.0457896251618699E-2,1050 nM
same,potency estimated from few doses,LYN; CATDS: 1.17680848685595E-2,643 nM
same,potency estimated from few doses,"SIK2; compound concentrations: 100 nM and 1000 nM (sheet 'Samples'), CATDS: 1.1089332631068699E-2",813 nM
same,potency estimated from few doses,SRC; CATDS: 1.1920002971419799E-2,613 nM
CN1CCN(c2ccc(Nc3nc(N)c(C(=O)c4ccc5c(c4)OCCO5)s3)cc2)CC1 [RO0505124-000],potency estimated from few doses,"ACAD11; compound concentrations: 100 nM and 1000 nM (sheet 'Samples'), CATDS: 0.36798074276012699",137 nM
CN1CCc2ccc(Nc3nccc(-c4c(-c5cccc(NC(=O)c6c(F)cccc6F)c5)nc5ccccn45)n3)cc2C1.Cl [GSK1010829B],potency estimated from few doses,BTK; CATDS: 5.3394659124358E-2,497 nM
same,potency estimated from few doses,CSK; CATDS: 3.4286589805654001E-2,1380 nM
same,potency estimated from few doses,DDR1; CATDS: 3.8396909039531198E-2,1010 nM
same,potency estimated from few doses,EGFR; CATDS: 3.29518195590447E-2,1570 nM
same,potency estimated from few doses,FRK; CATDS: 4.3093308654231798E-2,770 nM
same,potency estimated from few doses,LYN; CATDS: 6.0028262979631E-2,403 nM
same,potency estimated from few doses,SRC; CATDS: 5.29363400907749E-2,505 nM
CC(C)c1nc(-c2cccc(NS(=O)(=O)c3c(F)cccc3F)c2F)c(-c2ccnc(Nc3ccc(N4CCOCC4)nc3)n2)s1 [GSK2008607A],potency estimated from few doses,BTK; CATDS: 2.19270493489029E-2,1030 nM
same,potency estimated from few doses,CSK; CATDS: 4.1008032947333198E-2,262 nM
same,potency estimated from few doses,EPHA1; CATDS: 2.5663443213215401E-2,679 nM
same,potency estimated from few doses,LYN; CATDS: 2.5134529621639101E-2,715 nM
same,potency estimated from few doses,TNK2,355 nM
